An excerpt weighted towards active compounds, which were near 7.5% of everything screened.
ELG1 genotoxic: genotoxicity induction in ELG1-luciferase HEK293T cells | HEK293T ELG1-luciferase reporter, luminescence, 16 h | Potency, µM (highest dose often 46 µM), inactives show at the highest dose activity change, positive = activation, usual class: activators | actives 1.3% (n = 330,000) | AID 504466; note: % of control where 0% means no effect; nearly all actives have a fitted effect of over 60% in size
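Reporter readout depends on ELG1 protein level, which increases with genetic stress. After 16 hr compound exposure at 37 °C, luciferase activity was quantified using ONE-Glo.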
SMN2 splice enh: increases expression of the SMN2 splice variant. HEK293 SMN2-luciferase splicing reporter, luminescence, 30-36 h. Potency, µM (doses to about 46.1 µM), for inactives: at the top dose activity change, positive = activation, hits mostly activators. actives 2.8% (n = 210,000). AID 1458; note: % of control where 0% means no effect; nearly all actives have a fitted effect of over 55% in size
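HEK293 cells carry an SMN2 minigene-luciferase reporter in which exon 7 inclusion puts luciferase in frame. Cells were seeded at 2000 cells/well, attached for 10-12 hours, then exposed to compounds for 30-36 hours at 37C before ONE-Glo luminescence.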
FLuc counter: firefly luciferase modulation, counter-screen for miR-21 project | P08659 | purified FLuc, Km substrates, luminescence inhibition | Potency, µM (doses to about 57.5 µM), without a hit: top-dose activity change, negative = inhibition, usual class: inhibitors | actives 6.9% (n = 360,000) | AID 588342;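 note: plate controls were vehicle for no effect and reference inhibitor for full effect; nearly all actives have a fitted effect of over 55% in size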
Target sequence (P08659 whole entry, looked up): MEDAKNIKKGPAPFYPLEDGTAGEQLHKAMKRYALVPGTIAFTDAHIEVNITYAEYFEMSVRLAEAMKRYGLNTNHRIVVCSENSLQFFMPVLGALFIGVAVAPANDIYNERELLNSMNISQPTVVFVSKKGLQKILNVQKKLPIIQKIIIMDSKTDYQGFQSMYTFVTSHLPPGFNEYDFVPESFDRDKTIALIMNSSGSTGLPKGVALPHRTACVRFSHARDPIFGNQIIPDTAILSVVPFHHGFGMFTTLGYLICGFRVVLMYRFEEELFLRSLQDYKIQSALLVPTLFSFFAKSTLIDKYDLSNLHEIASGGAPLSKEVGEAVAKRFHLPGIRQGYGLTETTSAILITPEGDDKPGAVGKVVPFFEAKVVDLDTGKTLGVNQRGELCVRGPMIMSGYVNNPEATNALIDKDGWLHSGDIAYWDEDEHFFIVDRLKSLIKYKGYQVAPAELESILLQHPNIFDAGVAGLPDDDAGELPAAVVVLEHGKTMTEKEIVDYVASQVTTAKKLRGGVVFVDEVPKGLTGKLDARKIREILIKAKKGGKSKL
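Purified P. pyralis luciferase (10nM final) with 10uM D-luciferin and 10uM ATP (Km levels) in 50mM Tris acetate pH 7.5, 10mM Mg acetate, 0.01% Tween-20, 0.05% BSA; qHTS 6-point titration, ~60 µM downward; luminescence read.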
NPC1 promoter act: NPC1 promoter activation; Huh7 NPC1 promoter luciferase reporter, 24 h; Potency, µM (top dose mostly 9.22 µM), for inactives: at the highest dose activation, most hits filed as activators; actives 2.4% (n = 320,000); note: % of control where 0% means no effect; nearly all actives have a fitted effect of over 60% in size
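Quantitative HTS used a cell-based reporter: Huh7 cells stably bearing the NPC1 promoter upstream of luciferase were treated with compounds for 24 h, and promoter activation was read as luminescence.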
Rab9 prom act: activators of Rab9 promoter. Huh7 Rab9 promoter-luciferase reporter, luminescence, 24 h. Potency, µM (series often up to 9.22 µM), for inactives: at the highest dose activation, negative = inhibition, actives largely listed as activators. actives 2.8% (n = 320,000); note: % of control where 0% means no effect; nearly all actives have a fitted effect of over 60% in size
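Steps: seed 1500 Huh7 Rab9-luc cells per well, rest 2 h at 37 °C; add compound in DMSO; incubate 24 h; add luciferase reagent, 10 min ambient; read luminescence.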
KinaseGlo FLuc: blocks Kinase-Glo luciferase, a counter-screen artifact; Potency, µM (highest dose often 38.3 µM), for the others: at the highest dose activity change, negative = inhibition, most hits filed as inhibitors; actives 0.28% (n = 200,000); Q27757; Kinase-Glo luciferase, ATP luminescence, 8 min; note: % is set by controls: 0 for no effect and ±100 for the full control effect; nearly all actives have a fitted effect of over 60% in size
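Kinase-Glo luciferase light output from ATP and luciferin was measured with 10 uM ATP, within the enzyme's linear range. Buffer: 50 mM imidazole pH 7.2, 50 mM KCl, 7 mM MgCl2, 0.01% Tween 20, 0.05% BSA; luminescence read after 8 min at ambient temperature.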
An asterisk follows results filed as active; ? = inconclusive; . = not tested or not shown; [ ] = remark or other dose. Calls come from the whole dose curve; as a rule, active = well fitted curve in the direction sought with a large enough effect; inconclusive = small, poorly fitted or top-dose-only effect, or another doubt; inactive = no such curve, though single readings can be large; an effect the other way counts as inactive or inconclusive. Potency is the fitted concentration of half-maximal effect.

SMILES	ELG1 genotoxic	SMN2 splice enh	FLuc counter	NPC1 promoter act	Rab9 prom act	KinaseGlo FLuc
CC1(C)C2CCC1(CS(=O)(=O)NCc1ccc(S(N)(=O)=O)cc1)C(=O)C2 (stereo not drawn)	6%	.	0%	-3%	1%	.
Cc1noc(/C=C/N(C)C)c1S(=O)(=O)N1CCCC(C(=O)Nc2ccccc2F)C1 (stereo not drawn)	0%	.	3%	-1%	0%	.
CCCCOC(=O)Nc1nc2ccc(OC)cc2s1	?	21%	?	25%	19%	-2%
C=CCn1c(SCc2ccc(C#N)cc2)nnc1-c1cccc(Cl)c1	-11%	-25%	2%	-4%	-7%	-1%
O=C(O)c1csc(N/N=C/c2ccc(Br)cc2)n1	7%	-5%	5.4µM*	25%	30%	4%
CCOC(=O)CSc1nc2cc(OC)ccc2cc1C#N	0.82µM*	11µM*	?	0.79µM*	1.3µM*	1%
Cc1nc2sc(-c3ccccc3)cc2c(=O)n1/N=C/N(C)C	?	11µM*	19µM*	2.5µM*	2.8µM*	-7%
CN(C)S(=O)(=O)c1ccc(C(=O)NCc2ccccc2)cc1	5%	0%	2%	-2%	0%	4%
CCOC(=O)NN1C(=O)c2ccccc2NC12CCCC2	15%	-21%	-2%	-4%	1%	-1%
O=C(Oc1ccc(Cl)cc1)c1ccc(COC(=O)c2cnccn2)cc1	9%	12%	12µM*	-5%	-3%	0%
Cc1ccc(C)c(NC(=O)c2ccc3c(c2)CCN3S(C)(=O)=O)c1	.	0%	-10%	.	.	.
CC1CCc2c(sc(NC(=O)c3ccc(N4C(=O)CCC4=O)cc3)c2C(N)=O)C1 (stereo not drawn)	0%	.	9.5µM*	-4%	2%	.
CCOc1ccc(S(=O)(=O)NCCC(=O)NCCOc2ccccc2OC)cc1	2%	.	7%	-1%	-3%	.
CN(C)c1ccc(C(CNS(=O)(=O)c2ccc([N+](=O)[O-])cc2)N2CCCC2)cc1 (stereo not drawn)	-2%	.	-1%	-3%	-1%	.
COc1cccc(CNC(=O)C(=O)Nc2ccc3nc4n(c(=O)c3c2)CCCCC4)c1	.	28%	5%	.	.	.
Cc1ccc(NC(=O)c2ccc([N+](=O)[O-])o2)cc1C	18%	-8%	21µM*	-2%	?	-19%
CCc1ccc(NC(=O)Cn2c(=O)n(Cc3ccccc3)c(=O)c3oc4ccccc4c32)cc1	.	.	-4%	.	.	.
O=C(Nc1ccc2c(c1)N(S(=O)(=O)c1cccs1)CCC2)c1c(F)cccc1F	4%	.	1%	-1%	-5%	.
COc1ccc(Cl)cc1NC(=O)CN(C)C(=O)c1ccc(COc2ccccc2)cc1	-7%	.	2%	2%	0%	.
Fc1ccc(-n2ncc3c(N4CCCCCC4)ncnc32)cc1	.	.	0.95µM*	.	.	.
O=C(NCC1CCCO1)C(=O)NCC(c1ccco1)N1CCN(c2ccccc2)CC1 (stereo not drawn)	-2%	?	3%	-1%	2%	-1%
Cc1ccc2cc(CCNC(=O)c3ccco3)c(=O)[nH]c2c1	18%	10µM*	19µM*	?	2.5µM*	3%
Cc1cccc(C(=O)Nc2nc3c(s2)CCCC3)c1	.	.	1.3µM*	.	.	.
COC(=O)c1c(-c2c(Cl)cccc2Cl)noc1C(=O)NN	0%	.	-4%	3%	-2%	.
CC(=O)NC1=NC(=O)/C(=C/c2cn(C(C)=O)nc2-c2ccccc2)S1	-16%	7%	-17%	7%	0%	-3%
SMILES	ELG1 genotoxic	SMN2 splice enh	FLuc counter	NPC1 promoter act	Rab9 prom act	KinaseGlo FLuc
CC(=O)Nc1ccc(NC(=O)CCc2nc3sc4c(c3c(=O)[nH]2)CCCC4)cc1	0%	.	?	6%	0%	.
O=S1(=O)C=C(SCc2ccc(Cl)c(Cl)c2)Nc2ccccc21	-7%	-77%	-1%	0%	-9%	-2%
O=C1c2ccccc2S(=O)(=O)N1CC1CC(c2ccccc2)=NO1 (stereo not drawn)	4.1µM*	14%	6µM*	3.2µM*	1.4µM*	8%
Cc1cc(C)cc(N2CC(C(=O)OCC(=O)Nc3cc(C)on3)CC2=O)c1 (stereo not drawn)	-1%	.	2%	-2%	0%	.
CCOc1cc(C2C(C(N)=O)=C(C)Nc3ncnn32)cc(Br)c1O (stereo not drawn)	.	.	3%	.	.	.
O=C(N/N=C/c1c[nH]c2ccccc12)c1ccncc1	9%	6%	?	6%	9%	-6%
CCOc1cc(-c2nc3ccccc3s2)ccc1O	?	.	15µM*	?	15%	.
COc1ccc(C(=O)NCCc2nnc3ccc(SCC(=O)Nc4ccccc4)nn23)cc1	?	.	3µM*	1.6µM*	2.8µM*	.
COCCn1c(=O)[nH]c2cc(C(=O)N3CCN(c4cccc(C)c4C)CC3)ccc2c1=O	-5%	.	2%	-9%	-6%	.
CCc1ccc(Nc2ncc3c(n2)CC(C)CC3=O)cc1 (stereo not drawn)	?	.	?	2µM*	1.3µM*	-5%
CC(C)OC(=O)c1ccc(COC(=O)c2cnccn2)cc1	2%	-8%	7.6µM*	1%	0%	-11%
O=C(Nc1ccc(NC(=O)c2cccs2)cc1)c1ccc(Cl)cc1	.	-5%	-2%	.	.	.
Cc1ccc(/C=C/C(=O)c2ccc(C)cc2)cc1	?	-1%	1.3µM*	10%	23%	0%
Cn1c(C(=O)NC2CCCCC2)cc2sccc21	?	.	17µM*	?	4µM*	.
COc1ccc2c(c1)O[C@H](c1ccc3c(c1)OCO3)[C@@H](O)C2=O	-1%	13µM*	?	21%	19%	1%
COc1ccc(-c2nc(N)n(C(=O)c3ccccc3Cl)n2)cc1	5%	19%	-2%	-4%	-3%	-5%
CCN1CCN(c2nnc(-c3ccc(C)cc3)c3ccccc23)CC1	-5%	.	-9%	-1%	-5%	.
Cc1nc2scc(-c3ccccc3)c2c(=O)n1N	-7%	8%	-1%	-1%	-1%	-5%
COc1ccc(CC2=CC(=O)c3ccccc3C2=O)cc1	12%	.	2.4µM*	-5%	17%	.
Cc1cccc(C(=O)Nc2cccc(C(=O)N/N=C/c3ccc4c(c3)OCO4)c2)c1	9%	.	1.9µM*	29%	27%	.
COc1ccc(NC(=S)Nc2cccnc2)c(OC)c1	9%	15%	-8%	-1%	1%	1%

Assay outcomes (PubChem BioAssay)
